Measured values: PubChem BioAssay (NCI)
This is part of a sample that, as a whole, favours compounds with a hit. Of some 79,000 tested, about 15% had one in any assay. Calls of active or inactive are those of the source. No stated cut-off is given here; in the data, active means growth inhibition above about 70%; inactive means the rest.

What was measured:
[1] = NCI Yeast Anticancer Drug Screen. Data for the rad52 strain (AID 147);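 further: 0% = growth of vehicle-treated control cultures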; conditions: S. cerevisiae rad52 mutant growth inhibition, hits give high values
Summary of the method: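 Screen used a yeast mutant impaired in DNA repair. After compound exposure, growth was measured. Values reflect inhibition compared with vehicle-treated cells.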

[2] = NCI Yeast Anticancer Drug Screen. Data for the wt1 strain (AID 149);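 further: 0% = growth of vehicle-treated wt1 cultures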; conditions: S. cerevisiae wt1 strain (SPY 50644) growth inhibition, hits give high values
Summary of the method: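 Compounds are added to wt1 yeast cultures. Growth is then measured. Inhibition is expressed relative to vehicle-treated controls.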

[3] = NCI Yeast Anticancer Drug Screen. Data for the rad50EPP+ strain (AID 151);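 further: 0% = growth of vehicle-treated control cultures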; conditions: S. cerevisiae rad50 mutant strain, hits give high values
Summary of the method: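 Exposing the rad50EPP+ strain to each compound, growth was compared with vehicle-only cultures to give inhibition.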

[4] = NCI Yeast Anticancer Drug Screen. Data for the mgt1 strain (AID 153); conditions: S. cerevisiae mgt1 mutant growth inhibition, hits give high values
Summary of the method: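 Genetically defined yeast (mgt1) treated with compound; inhibition of growth expressed against vehicle-treated controls.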

[5] = NCI Yeast Anticancer Drug Screen. Data for the rad50 strain (AID 155);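 further: 0% = growth of vehicle-only cultures of the same strain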; conditions: S. cerevisiae rad50 strain growth inhibition, hits give high values
Summary of the method: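 Inhibition values express reduced yeast growth in compound-treated cultures relative to vehicle-treated controls.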

[6] = NCI Yeast Anticancer Drug Screen. Data for the mec2-1 strain (AID 157); conditions: S. cerevisiae mec2-1 strain, hits give high values
Summary of the method: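 Readout is yeast growth inhibition, normalised to vehicle-treated controls, in the mec2-1 strain exposed to compound.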

[7] = NCI Yeast Anticancer Drug Screen. Data for the rad14 strain (AID 159);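 further: 0% = growth of vehicle-treated control cultures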; conditions: S. cerevisiae rad14 strain growth inhibition, hits give high values
Summary of the method: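 A mutant yeast strain defective in DNA damage repair is treated with compound; inhibition of its growth is scored against untreated, vehicle-exposed cultures.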

[8] = NCI Yeast Anticancer Drug Screen. Data for the sgs1 mgt1 strain (AID 161);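 further: 0% = growth of cultures given vehicle only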; conditions: S. cerevisiae sgs1 mgt1 strain, hits give high values
Summary of the method: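 Percent growth inhibition was derived by comparing compound-exposed mutant yeast with vehicle-exposed cultures. The strain carries alterations in DNA damage repair.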

[9] = NCI Yeast Anticancer Drug Screen. Data for the CLN2oe strain (AID 163);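 further: 0% = growth of vehicle-only control cultures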; conditions: S. cerevisiae CLN2oe strain, hits give high values
Summary of the method: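 Values reflect how much compound exposure reduced yeast growth, referenced to vehicle-exposed cells. Assay organism is a strain with a defined genetic change affecting cell-cycle control.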

[10] = NCI Yeast Anticancer Drug Screen. Data for the cln2 rad14 strain (AID 165);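 further: 0% = growth equal to vehicle treated cultures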; conditions: S. cerevisiae cln2 rad14 strain, hits give high values
Summary of the method: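 Relative to vehicle controls, growth inhibition of compound-treated cln2 rad14 yeast was recorded.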

[11] = NCI Yeast Anticancer Drug Screen. Data for the bub3 strain (AID 167); conditions: S. cerevisiae bub3 mutant strain, hits give high values
Summary of the method: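 Steps: expose the mutant yeast strain to compound; grow alongside vehicle-treated cultures; measure growth; express inhibition against the vehicle cultures.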

[12] = NCI Yeast Anticancer Drug Screen. Data for the wt2 strain (AID 169);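 further: 0% = growth of vehicle-treated yeast cultures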; conditions: S. cerevisiae wt2 strain growth inhibition, hits give high values
Summary of the method: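 Values express reduction in yeast growth under compound treatment, referenced to vehicle-treated cells.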

[13] = NCI Yeast Anticancer Drug Screen. Data for the mlh1 strain (AID 171);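 further: 0% = growth of vehicle-treated control cultures of the same strain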; conditions: S. cerevisiae mlh1 strain growth inhibition, hits give high values
Summary of the method: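 Steps: expose the defined-mutant yeast strain to compound; expose a parallel culture to vehicle; measure growth; express compound effect as inhibition relative to the vehicle culture.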

[14] = NCI Yeast Anticancer Drug Screen. Data for the sgs1 strain (AID 173);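 further: 0% = growth of vehicle-only control cultures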; conditions: S. cerevisiae sgs1 mutant, hits give high values
Summary of the method: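 Treat defined-mutant yeast with compound; measure growth; calculate inhibition relative to vehicle-treated cells.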

[15] = NCI Yeast Anticancer Drug Screen. Data for the rad18 strain (AID 177); conditions: S. cerevisiae rad18 mutant growth inhibition, hits give high values
Summary of the method: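 A genetically defined yeast mutant impaired in DNA damage repair was treated with test compounds, then its growth was measured against cultures receiving vehicle alone.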

[16] = NCI Yeast Anticancer Drug Screen. Data for the mlh1 rad18 strain (AID 175); conditions: S. cerevisiae mlh1 rad18 strain growth inhibition, hits give high values
Summary of the method: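 Test agents were incubated with a yeast strain of defined genotype (DNA damage repair defect). Inhibition of growth was derived by comparison with vehicle-exposed cultures.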

[17] = at 5.0 µM (retest, dose inferred, filed as 0.5)
[18] = at 50.0 µM (retest, dose inferred, filed as 5.0)

Measured: growth inhibition

COC(=O)CC1CCc2c(ccc3ccccc23)C1(C)C(=O)OC (stereo not drawn)
active: [8]; [18] 80% | [11]; [18] 75% | [11]; at 100.0 µM 71% | [14]; at 100.0 µM 79%
inactive: [1]; at 1.2 µM -1% | [1]; at 3.7 µM 2% | [1]; at 11.0 µM 14% | [1]; at 33.0 µM 5% | [1]; at 100.0 µM 32% | [2]; at 1.2 µM -2% | [2]; at 3.7 µM -4% | [2]; at 11.0 µM 7% | [2]; at 33.0 µM -10% | [2]; at 100.0 µM -1% | [3]; at 1.2 µM 5% | [3]; at 3.7 µM 16% | [3]; at 11.0 µM 16% | [3]; at 33.0 µM 48% | [3]; at 100.0 µM 45% | [4]; at 1.2 µM -3% | [4]; at 3.7 µM 0% | [4]; at 11.0 µM -2% | [4]; at 33.0 µM 17% | [4]; at 100.0 µM 53% | [5]; at 1.2 µM 1% | [5]; at 3.7 µM 2% | [5]; [17] -5% | [5]; at 11.0 µM 10% | [5]; at 33.0 µM 15% | [5]; [18] 21% | [5]; at 50.0 µM 15.3% | [5]; at 100.0 µM 37% | [6]; at 1.2 µM -3% | [6]; at 3.7 µM -2% | [6]; [17] -5% | [6]; at 11.0 µM -2% | [6]; at 33.0 µM -7% | [6]; [18] 28% | [6]; at 50.0 µM -1.05% | [6]; at 100.0 µM 6% | [7]; at 1.2 µM -2% | [7]; at 3.7 µM 1% | [7]; at 11.0 µM 2% | [7]; at 33.0 µM -5% | [7]; at 100.0 µM 10% | [8]; [17] -2% | [8]; at 50.0 µM 66% | [9]; at 1.2 µM -4% | [9]; at 3.7 µM -5% | [9]; at 11.0 µM -11% | [9]; at 33.0 µM -21% | [9]; at 100.0 µM 0% | [10]; [17] -3% | [10]; [18] 11% | [10]; at 50.0 µM 1.4% | [11]; at 1.2 µM 3% | [11]; at 3.7 µM 2% | [11]; [17] 2% | [11]; at 11.0 µM 6% | [11]; at 33.0 µM 46% | [11]; at 50.0 µM 63.5% | [12]; at 1.2 µM 1% | [12]; at 3.7 µM -8% | [12]; at 11.0 µM -1% | [12]; at 33.0 µM -5% | [12]; at 100.0 µM 12% | [13]; at 1.2 µM -5% | [13]; at 3.7 µM -2% | [13]; at 11.0 µM 0% | [13]; at 33.0 µM 14% | [13]; at 100.0 µM 57% | [14]; at 1.2 µM -24% | [14]; at 3.7 µM -30% | [14]; at 11.0 µM -18% | [14]; at 33.0 µM 13% | [15]; at 1.2 µM -10% | [15]; at 3.7 µM -4% | [15]; at 11.0 µM -2% | [15]; at 33.0 µM -3% | [15]; at 100.0 µM 20%

CN(CCN(C)Cc1ccccc1)Cc1ccccc1
inactive: [1]; at 1.2 µM -5% | [1]; at 3.7 µM 8% | [1]; at 11.0 µM -4% | [1]; at 33.0 µM 19% | [1]; at 100.0 µM 2% | [2]; at 1.2 µM -16% | [2]; at 3.7 µM -9% | [2]; at 11.0 µM -12% | [2]; at 33.0 µM 0% | [2]; at 100.0 µM 14% | [3]; at 1.2 µM -13% | [3]; at 3.7 µM -3% | [3]; at 11.0 µM -4% | [3]; at 33.0 µM -22% | [3]; at 100.0 µM -40% | [4]; at 1.2 µM -13% | [4]; at 3.7 µM -4% | [4]; at 11.0 µM 14% | [4]; at 33.0 µM 11% | [4]; at 100.0 µM 58% | [5]; at 1.2 µM -18% | [5]; at 3.7 µM -12% | [5]; [17] 40% | [5]; at 11.0 µM -5% | [5]; at 33.0 µM 9% | [5]; at 50.0 µM 24.5% | [5]; at 100.0 µM 6% | [6]; at 1.2 µM -33% | [6]; at 3.7 µM -19% | [6]; [17] 45% | [6]; at 11.0 µM -25% | [6]; at 33.0 µM -6% | [6]; at 50.0 µM 12.9% | [6]; at 100.0 µM 2% | [7]; at 1.2 µM 5% | [7]; at 3.7 µM 18% | [7]; at 11.0 µM 18% | [7]; at 33.0 µM 43% | [7]; at 100.0 µM 68% | [8]; [17] -1% | [8]; [18] 57% | [8]; at 50.0 µM 51.3% | [9]; at 1.2 µM -12% | [9]; at 3.7 µM -5% | [9]; at 11.0 µM 5% | [9]; at 33.0 µM 18% | [9]; at 100.0 µM 44% | [10]; [17] 16% | [10]; [18] 38% | [10]; at 50.0 µM 31.1% | [11]; at 1.2 µM -31% | [11]; at 3.7 µM -15% | [11]; [17] 14% | [11]; at 11.0 µM -13% | [11]; at 33.0 µM 9% | [11]; [18] 39% | [11]; at 50.0 µM 60.5% | [11]; at 100.0 µM 3% | [12]; at 1.2 µM -17% | [12]; at 3.7 µM -9% | [12]; at 11.0 µM 2% | [12]; at 33.0 µM 1% | [12]; at 100.0 µM 14% | [14]; at 1.2 µM -6% | [14]; at 3.7 µM -10% | [14]; at 11.0 µM -10% | [14]; at 33.0 µM 10% | [14]; at 100.0 µM 30% | [16]; [17] 25% | [16]; at 50.0 µM 32.3% | [15]; at 1.2 µM -2% | [15]; at 3.7 µM 14% | [15]; at 11.0 µM 17% | [15]; at 33.0 µM 32% | [15]; at 100.0 µM 35%
active: [5]; [18] 79% | [6]; [18] 81% | [16]; [18] 72%
